Screens from PubChem.
Shown are actives, neighbours in structure and some others; about 4.8% of the full set was active somewhere.
ssDAF-12 act – S. stercoralis DAF-12 nuclear receptor activators, primary screen, cell-based, luminescence, HEK293, GRIP1 co-expression, lit1-tk-luc; Nuclear hormone receptor DAF-12 (Strongyloides stercoralis); HEK293 ssDAF-12/GRIP1 lit1-tk-luc reporter; % of 3 µM dafachronic acid response; activation, % at 6.8 µM; actives 1% (n = 370,000);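 active means activation above the mean over all tested compounds plus 3 SD, cut at about 0.9% in these data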
DAX1 inh-1 – DAX1 (NR0B1) inhibitors, primary screen, cell-based, HEK293, Gal4-DAX1, luciferase luminescence. Nuclear receptor subfamily 0 group B member 1 (Homo sapiens), P51843. actives 0.99% (n = 340,000). AID 504766, 2011. inhibition, % at 6.75 µM. HEK293 Gal4-DAX1 luciferase reporter;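 active means inhibition above the mean over all tested compounds plus 3 SD, cut at about 4.2% in these data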;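 further: inhibition shows as a rise in luminescence from relieved DAX1 repression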
Target sequence (P51843 207-470 limits assumed): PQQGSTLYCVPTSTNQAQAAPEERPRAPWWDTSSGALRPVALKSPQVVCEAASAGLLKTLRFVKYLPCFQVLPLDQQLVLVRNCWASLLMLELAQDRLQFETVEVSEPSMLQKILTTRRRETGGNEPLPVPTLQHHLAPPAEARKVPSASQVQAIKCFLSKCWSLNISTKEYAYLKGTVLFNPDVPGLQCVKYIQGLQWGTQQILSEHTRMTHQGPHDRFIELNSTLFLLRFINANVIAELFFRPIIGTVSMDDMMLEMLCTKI
DAX1 inh-2 – DAX1 (NR0B1) inhibitors on StAR promoter, primary screen, cell-based, luminescence, SF-1 (NR5A1), full-length DAX-1; inhibition, % at 6.8 µM; HEK293T StAR-luciferase reporter, SF-1/DAX-1 repression relief; actives 1.1% (n = 370,000);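 active means inhibition above the mean over all tested compounds plus 3 SD, cut at about 3.6% in these data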;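 further: higher inhibition means more luminescence from relief of DAX-1 repression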
hcDAF12 agonist – H. contortus DAF-12 nuclear receptor activators, primary screen, cell-based, luminescence, HEK293, lit1-tk-luc reporter | HEK293 hcDAF-12 lit1-tk-luc reporter; 0% DMSO, 100% Δ7-dafachronic acid | activation, % at 6.8 µM | actives 1.4% (n = 370,000) | AID 652067, 2013;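 active means activation above the mean of all tested compounds plus 3 SD, cut at about 5.5% in these data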
hgDAF12 agonist – H. glycines DAF-12 receptor agonists, primary screen, cell-based, luminescence, HEK293, GAL4 fusion, UAS-luciferase; AID 687014, 2013; activation, % at 6.8 µM; Nuclear hormone receptor DAF-12 (Heterodera glycines), GAL4 fusion; HEK293 GAL4-hgDAF12 UAS-luciferase reporter, agonist luminescence; normalized to butyrate control; actives 1.8% (n = 370,000);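 active means activation above a cutoff set at the mean of all screened compounds plus 3 SD, cut at about 10% in these data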
SMARCA2 activ – SMARCA2 (BRM) function activators, primary screen, cell-based, luminescence, high throughput; activation, % at 9.1 µM; AID 652017, 2013; MG213 cells, MMTV-luciferase reporter, dexamethasone, overnight; actives 1% (n = 370,000); in the data active means activation above about 7.8%
SMARCA2 conf – SMARCA2 (BRM) function activators, confirmation, cell-based, luminescence, triplicate | shares compounds with SMARCA2 activ | MG213 cells, MMTV-luciferase with dexamethasone, overnight; MG213 cells expressing E1A, Rb sequestered; DMSO wells 0%, reference activator 100% | activation, % at 9.1 µM | actives 30% (n = 3,500) | AID 652260, 2013;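 active means activation above its plate's cutoff, the mean activation of tested wells plus 3 SD, cut at about 7.9% in these data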
GAL4-VP16 Luc – GAL4-VP16 luciferase reporter activation, counter-screen for SMARCA2 (BRM) activator project, cell-based, pG5luc, luminescence, high throughput; shares compounds with SMARCA2 activ; actives 41% (n = 3,500); activation, % at 9.1 µM; HEK293 GAL4-VP16 pG5luc reporter; scaled: DMSO wells 0%, SAHA wells 100%; AID 686939, 2013;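 active means activation above the solvent-only control well mean plus 3 SD, averaged across control plates, cut at about 5.2% in these data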
LXRb hcDAF ctr – LXR agonists, Gal4 luciferase reporter, confirmation, counter-screen for hcDAF-12 agonist project, cell-based, luminescence, HEK293, H. contortus campaign; activation, % at 6.8 µM; shares compounds with hcDAF12 agonist; 3,400 tested, under 10 active; HEK293 Gal4-LXR tk-luc reporter, 24 h; normalized: DMSO 0%, positive control 100%;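 active means mean percent activation of the reporter above a cutoff set as the average over tested compounds plus their standard deviation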
hcDAF12 conf – H. contortus DAF-12 receptor agonists, confirmation, cell-based, luminescence, HEK293, lit1-tk-luc, triplicate; activation, % at 6.8 µM; actives 61% (n = 3,400); HEK293 hcDAF-12 lit1-tk-luc reporter; % of Δ7-dafachronic acid response; AID 743032, 2013; shares compounds with hcDAF12 agonist;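 active means mean activation across triplicate tests above the threshold derived from the earlier primary screen, cut at about 5.5% in these data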
Of the large screens only hits and unclear results are named; the others gave an inactive call (follow-up assays come after a bar, where shown).

CCN(CC)CCn1c2ccccc2c2nc3ccc([N+](=O)[O-])cc3cc21	ssDAF-12 act 1.1, hcDAF12 agonist 9.0, SMARCA2 activ 10 (no result: DAX1 inh-1) | SMARCA2 conf 99 | GAL4-VP16 Luc inactive | LXRb hcDAF ctr inactive | hcDAF12 conf 6.8
Oc1cccc2ccc(/C=C/c3c(F)cccc3Cl)nc12	ssDAF-12 act 2.0, DAX1 inh-2 3.7, hcDAF12 agonist 9.5, hgDAF12 agonist 18, SMARCA2 activ 11 | SMARCA2 conf inactive | GAL4-VP16 Luc 16 | LXRb hcDAF ctr inactive | hcDAF12 conf 9.6
Cc1ccccc1N1CCN(S(=O)(=O)c2ccc3c(c2)n(C)c(=O)c(=O)n3C)CC1	none (no result: DAX1 inh-1)
COc1ccc(OC)c2nc3c(C(=O)NCCN(C)C)cccc3nc12	hcDAF12 agonist 11, SMARCA2 activ 21 | SMARCA2 conf 52 | GAL4-VP16 Luc inactive | LXRb hcDAF ctr inactive | hcDAF12 conf 9.2
COc1ccc(-c2cc(-c3nnc(SCC(=O)Nc4cccc(Cl)c4C)n3N)[nH]n2)cc1	none (no result: DAX1 inh-1)
O=C(NCc1csc2ccc(Cl)cc12)Nc1ccccc1	none
Cc1ccc2c(CN3CC(C)CC(C)C3)cc(=O)oc2c1 (configuration not stated)	none
COc1ccc2[nH]c3c(C)c4ccncc4c(C)c3c2c1	ssDAF-12 act 2.0, hcDAF12 agonist 7.3, SMARCA2 activ 16 | SMARCA2 conf 48 | GAL4-VP16 Luc inactive | LXRb hcDAF ctr inactive | hcDAF12 conf inactive
Cc1ccc(O)c(N=CC2=C(O)c3ccccc3C2=O)c1	hcDAF12 agonist 6.8, SMARCA2 activ 8.4 | SMARCA2 conf 18.8 | GAL4-VP16 Luc 13.7 | LXRb hcDAF ctr inactive | hcDAF12 conf inactive
CN(C)CCNC(=O)c1cccc2nc3cccc(F)c3nc12	ssDAF-12 act 1.5, hcDAF12 agonist 18, SMARCA2 activ 52 | SMARCA2 conf 194 | GAL4-VP16 Luc 14 | LXRb hcDAF ctr inactive | hcDAF12 conf 14
O=[N+]([O-])c1ccccc1OCCOc1ccccc1[N+](=O)[O-]	none
C(=N\Nc1ncnc2ccccc12)/c1ccccc1	ssDAF-12 act 1.3, hcDAF12 agonist 8.4, hgDAF12 agonist 15, SMARCA2 activ 9.2 | SMARCA2 conf 11 | GAL4-VP16 Luc 9.1 | LXRb hcDAF ctr inactive | hcDAF12 conf 8.5
COC(=O)c1ccc(OCC(=O)c2ccccc2)cc1	ssDAF-12 act 1.3, hcDAF12 agonist 9.0, hgDAF12 agonist 11, SMARCA2 activ 12 | SMARCA2 conf 11 | GAL4-VP16 Luc 8.5 | LXRb hcDAF ctr inactive | hcDAF12 conf inactive
CC(C)[C@@H]1OC(=O)[C@@H]2CCCN2C(=O)[C@H](C)OC(=O)[C@H](C)[C@@H](C(C)C)NC(=O)[C@@H]2CCCN2C(=O)[C@H]([C@H](C)Cc2ccccc2)NC(=O)[C@@H]2CCCN2C(=O)[C@@H](C(C)C)N(C)C1=O	none (no result: DAX1 inh-1, DAX1 inh-2, SMARCA2 activ)
O=C(N[C@H](C(=O)N1CCC[C@H]1C(=O)NCc1ccccc1)c1ccccc1)C1CCCC1	none (no result: DAX1 inh-1)
Cn1ccc(C(=O)N/N=C/c2c[nH]c3ccccc23)n1	ssDAF-12 act 0.9, hcDAF12 agonist 12.1, SMARCA2 activ 15.7 | SMARCA2 conf 8.0 | GAL4-VP16 Luc inactive | LXRb hcDAF ctr inactive | hcDAF12 conf inactive
COc1ccc(C2Nc3ccccc3C(=O)N2c2ccc(C)cc2)cc1COc1ccccn1 (configuration not stated)	DAX1 inh-2 3.6, hcDAF12 agonist 6.9, SMARCA2 activ 14 | SMARCA2 conf 12 | GAL4-VP16 Luc inactive | LXRb hcDAF ctr inactive | hcDAF12 conf 8.7
CC(=O)N1CCc2c1cccc2S(=O)(=O)NC(CC(C)C)C(=O)Nc1ccc(Cl)c(Cl)c1 (configuration not stated)	none (no result: DAX1 inh-1)
CCOc1ccc(NC(=O)CN2CCCN(c3ccc(OC)cc3)CC2)cc1	none (no result: DAX1 inh-1)
Cc1ccc(CNC(=O)O[C@H]2CC[C@@]34CCCN3C(=O)CCC[C@H]4[C@H]2C)cc1	none (no result: DAX1 inh-1, DAX1 inh-2, SMARCA2 activ)
C=CCN1C(=O)C(=O)N(Cc2nc3ccccc3s2)C1=O	ssDAF-12 act 1.2, hcDAF12 agonist 9.6, SMARCA2 activ 8.7 | SMARCA2 conf 8.2 | GAL4-VP16 Luc 8.3 | LXRb hcDAF ctr inactive | hcDAF12 conf 9.7
COCCCNC(=O)C[C@H]1C(=O)N(Cc2ccc(OC)cc2)C2=CCCCC[C@@]21C(=O)OC	none (no result: DAX1 inh-1)
O=C(c1cc2ccccc2oc1=O)N1CCOCC1	hcDAF12 agonist 6.7, hgDAF12 agonist 11, SMARCA2 activ 8.0 | SMARCA2 conf 15 | GAL4-VP16 Luc inactive | LXRb hcDAF ctr inactive | hcDAF12 conf 5.6
COc1cccc(C(=O)/C=C/Nc2ccc(S(=O)(=O)Nc3onc(C)c3C)cc2)c1	hcDAF12 agonist 13, SMARCA2 activ 12 | SMARCA2 conf inactive | GAL4-VP16 Luc inactive | LXRb hcDAF ctr inactive | hcDAF12 conf inactive
Cc1cnc(NC(=O)CCCc2nc3ccccc3s2)s1	ssDAF-12 act 5.3, hcDAF12 agonist 10, hgDAF12 agonist 12, SMARCA2 activ 27 | SMARCA2 conf 29 | GAL4-VP16 Luc inactive | LXRb hcDAF ctr inactive | hcDAF12 conf 6.9
Oc1c(N=Nc2ccc(F)cc2)ccc2ccccc12	hcDAF12 agonist 7.4, SMARCA2 activ 10.8 | SMARCA2 conf inactive | GAL4-VP16 Luc 8.6 | LXRb hcDAF ctr inactive | hcDAF12 conf 12.3
